Bioassay records deposited in PubChem BioAssay by several laboratories.
Compounds with a hit are over-represented: about 7% of the library has one in this group of screens.
ADAM10 inh: ADAM10 inhibition, QFRET primary screen. O14672. recombinant ADAM10, EDANS/DABCYL FRET peptide cleavage, 3 h. inhibition, % at 7 µM. 370,000 compounds, 0.62% hits. AID 720582;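 active = inhibition above a per-campaign cutoff equal to the mean of compounds falling between control-based bounds plus 3 SD, cut at about 20% in these data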;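 note: 0% = DMSO wells while the 100% control is not disclosed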
proKLK7 act: activators of human kallikrein-7 zymogen; P49862; purified proKLK7, EDANS-DABCYL substrate fluorescence; 100% is mature enzyme control, 0% vehicle; activation, % at 7 µM; 370,000 compounds, 0.9% hits; AID 652039;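 active = activation above the mean of all tested compounds plus 3 SD, computed per campaign excluding outliers beyond control limits, cut at about 13% in these data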
rCAG RNA binder: r(CAG) repeat RNA binding; inhibition, % at 3 µM; AID 651821; TO-PRO-1 dye displacement fluorescence; 370,000 compounds, 1.3% hits;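 active = inhibition above the plate cutoff, the mean of all test compounds on that plate plus 3 SD, cut at about 35% in these data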;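 note: 0% = DMSO alone and 100% = 100 µM mitoxantrone as full dye displacement; higher means more dye released from RNA so lower well fluorescence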
ADAM17 inh: ADAM17 inhibition, QFRET primary screen | P78536 | recombinant ADAM17, EDANS/DABCYL FRET peptide cleavage | inhibition, % at 6.95 µM | 370,000 compounds, 0.83% hits;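 active = inhibition above the mean of compounds lying between control limits plus 3 SD, set per campaign, cut at about 8.5% in these data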;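 note: 0% = DMSO-only wells as the low control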
NR3A LBD binder: modulators (binders) of human NR3A ligand-binding domain; Tm shift relative to glycine control, % at 25 µM; NR3A LBD differential scanning fluorimetry, Tm shift; 0% = protein alone, 100% = glycine-bound protein; 340,000 compounds, 2.5% hits; AID 1259313;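 active = melting temperature shift of at least 10% of the positive control shift, at one fixed dose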
AHR act: activates the human aryl hydrocarbon receptor. activation, % at 5 µM. P35869. 320,000 compounds, 2.5% hits. AHR-responsive luciferase reporter cells, luminescence; in the data active = activation above about 47%;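 note: 0% = vehicle wells and 100% = reference agonist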
Numbers without * were called inactive; i = inactive; . = not tested or not shown.

SMILES	ADAM10 inh	proKLK7 act	rCAG RNA binder	ADAM17 inh	NR3A LBD binder	AHR act
Oc1ccc(Nc2nc(-c3ccccc3O)nc3ccccc23)cc1	11.9	0.3	43.4*	2.2	35.9*	.
O=C(Nc1ccc2[nH]ccc2c1)c1cccs1	6.5	0.4	3.4	-2.1	5.7	0.5
COCC(=O)N[C@H]1C[C@@H]2O[C@H](CO)CC[C@@H]2O[C@@H]1CCc1ccc(-c2ccccc2)cc1	2.7	0.3	-0.4	0.1	.	.
COc1cccc(C(=O)COc2cccc(NC(=O)c3cccc([N+](=O)[O-])c3)c2)c1	5.2	-0.2	6.1	1.2	-2.5	4.5
N#Cc1c(N)nc2c(c1N)CC(=O)N2c1ccc(Cl)cc1	.	.	.	.	-1.0	89.4*
CCC(=O)N/C(N)=N/c1nc(C)c2cc(C)c(C)cc2n1	-7.7	0.3	20.0	-2.4	-0.3	50.4*
CCOc1ccc2nc(NC(=O)NC3CCCCC3)sc2c1	1.0	-0.1	-0.2	-1.7	18.0*	15.1
CC1=NN(C(N)=S)C(=O)C1N=Nc1ccccc1 (stereo not given)	-0.3	0.1	1.9	-0.4	-13.2	70.2*
COc1ccc(Cn2c(N)c(C#N)c3nc4ccccc4nc32)cc1	i	7.4	15.8	i	-7.6	4.8
COc1ccc(N=Nc2cc(C)ccc2O)cc1	-5.8	-0.2	3.3	-2.0	4.8	-1.7
COc1ccccc1N(C(C)=O)c1nc(C)cc(C)c1C#N	-5.2	-0.9	-5.0	-3.8	18.7*	47.6*
CC(C)N1CCCCC(NC(=O)c2ccccc2)C1=O (stereo not given)	-13.9	-0.5	1.0	-8.7	.	.
O=c1c2[nH]c3ccccc3c2nc2n1CCS2	-35.0	-0.2	1.9	-13.1	0.6	57.0*
C[C@@H]1CCCN1c1cccc2c1S(=O)(=O)N1CC[C@@H](C1)O2	-10.2	-0.7	3.5	-6.6	.	.
CCOc1ccc2nc(NC(=O)c3ccco3)sc2c1	-1.2	0.6	8.9	0.5	7.9	-6.9
Cc1cc(C(=O)Nc2ccc3c(c2)OCO3)no1	-2.2	0.1	2.4	3.9	-3.2	58.2*
COc1ccc(/C=N/OCC(=O)N=Nc2c(O)[nH]c3ccc(Br)cc23)cc1OC	9.4	1.3	14.1	-1.8	-25.1	78.1*
OCc1cn(-c2ccccc2)nc1-c1ccc(-c2nn(-c3ccccc3)cc2CO)cc1	10.8	0.5	1.9	2.1	23.6*	2.6
Cc1ccc(CN2C(=O)c3ccccc3NC2c2ccccn2)cc1 (stereo not given)	i	3.7	-3.9	-211.7	-0.9	2.1
COc1ccc(N(CC(=O)Nc2ccc3c(c2)OCO3)S(=O)(=O)c2c(C)nn(C)c2C)cc1	-0.9	-0.3	3.1	1.4	-1.7	59.5*
CC(/C=N/NC(=O)c1cc(C(C)C)[nH]n1)=C\c1ccccc1	3.0	-0.5	-1.4	-1.5	-7.1	15.6
COc1ccc(C(=O)Nc2nc3ccc(S(C)(=O)=O)cc3s2)cc1	-6.5	-0.1	11.7	5.3	10.4*	-3.2
COc1ccc(C)c2sc(N(CCN(C)C)C(=O)c3ccc4ccccc4c3)nc12	1.8	-0.1	-1.0	-3.0	-1.4	8.3
Cc1cc(O)c2c(c1)C(=O)c1cc(O)cc(O)c1C2=O	-13.1	-0.7	20.6	-5.0	10.4*	-0.3
O=C(COc1ccccc1)NC(NC(=S)Nc1ccccc1C(=O)O)C(Cl)(Cl)Cl (stereo not given)	-50.0	0.0	38.6*	-15.8	3.4	1.6
SMILES	ADAM10 inh	proKLK7 act	rCAG RNA binder	ADAM17 inh	NR3A LBD binder	AHR act
CCOc1ccc(NC(=O)c2cc(S(=O)(=O)N3CCCCC3)c[nH]2)cc1	-7.0	1.9	4.0	-5.2	-1.8	48.0*
Cc1ccc(Cn2cc(CN3[C@H](CC(C)C)COc4cc(Br)ccc4S3(=O)=O)nn2)cc1	4.9	0.3	0.2	-0.5	.	.
COc1ccc(Nc2cc(Nc3cc(OC)c(OC)c(OC)c3)ncn2)cc1	6.1	0.4	-1.6	1.7	13.6*	59.3*
Cc1cccn2c(=O)c3cc(C#N)c(=O)n(Cc4cccnc4)c3nc12	i	5.6	2.1	-206.4	18.8*	.
CCCc1c(C(=O)N/N=C/c2cccc3ccccc23)nnn1-c1nonc1N	-8.3	-1.3	4.2	-0.6	39.5*	15.7
COc1cccc(Nc2nc(N)nc(-c3oc4ccccc4c3C)n2)c1	8.8	-2.1	18.2	3.7	17.0*	-13.2
CCCCOC(=O)c1ccc(N/C(=N\S(=O)(=O)c2ccccc2)c2ccccc2)cc1	17.9	0.5	1.9	0.6	-5.3	2.8
CNc1cc(N2CCN(S(=O)(=O)N(C)C)CC2)ccc1[N+](=O)[O-]	-5.6	-0.7	2.2	-3.8	10.1*	8.2
CCCN1C(=O)c2n[nH]c(C(C)C)c2C1c1cccc(C(F)(F)F)c1 (stereo not given)	-1.9	-0.1	-1.1	-3.0	.	.
CCCN1C(=O)c2n[nH]c(C)c2C1c1ccc2c(c1)OCO2 (stereo not given)	-1.8	0.5	0.1	-5.6	.	.
NCCCn1c(C(=O)c2cc(Cl)c(N)c(Cl)c2)c2ccccc2[n+]1[O-]	-58.4	0.7	16.7	-10.1	1.8	72.3*
COC(=O)C1CN(Cc2ccc(F)cc2)CCS(=O)(=O)N1Cc1ccc(C)cc1 (stereo not given)	8.6	0.4	0.0	1.0	.	.
Cc1cc(C)cc(-c2c(C(=O)c3ccc(Br)cc3)[nH]c(N)c2C(=O)NCc2ccc(Cl)cc2)c1	-9.1	.	.	-2.2	.	.
O=C(Nc1cccc(Cl)c1)c1ccc(NC2=NC3CS(=O)(=O)CC3S2)cc1 (stereo not given)	1.5	0.4	8.8	-3.8	-2.9	3.4
CC(=O)Nc1cc2nc3ccccc3oc-2cc1=O	-10.2	-0.2	-0.1	-0.7	.	.
Nc1nonc1-n1nnc(C(=O)N/N=C/c2ccccc2Cl)c1COc1ccc(F)cc1	3.9	-0.1	4.5	0.5	22.8*	-0.5
COc1cccc(/C=C(\C#N)C(=O)NC2CCS(=O)(=O)C2)c1 (stereo not given)	0.6	-2.8	1.6	0.6	13.1*	-2.0
CCCc1c(C(=O)N/N=C/C(C)=C/c2ccccc2)nnn1-c1nonc1N	-8.7	0.1	-0.1	-1.3	33.5*	-2.7
CC(=O)Nc1ccc2c(c1)C(=O)c1cccc(C(=O)O)c1-2	-7.0	0.4	1.4	-6.4	14.0*	.
Cc1ccc(C(=O)Nc2ccccc2C(=O)Nc2ccccn2)cc1Cl	-9.8	-0.3	-1.6	-1.1	-2.8	18.4
Cc1ccc(C(=O)NC2CCCCCCC2)cc1S(=O)(=O)N1CCOCC1	-5.1	-0.5	-3.6	-3.0	33.7*	.
